B2AR arrestin: beta2AR (human) beta-arrestin recruitment activity; 0.02% of 330,000 active; Potency, µM (series often up to 46.1 µM), for inactives: top-dose activation, usual class: activators; beta-arrestin recruitment to beta2AR, cell-based reporter;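 note: potency is the fitted concentration of half-maximal effect; 0% = DMSO controls and full agonism = EC100 isoproterenol or metaproterenol; nearly all actives have a fitted effect of over 65% in size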
RXFP1 antagonist: blocks the human relaxin receptor RXFP1; Q9HBX9; HEK293-RXFP1, relaxin-stimulated cAMP HTRF, 30 min; stronger effect = lower value; activity change, negative = inhibition, % at 57.5 µM; 0.59% of 350,000 active;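 active = activity change of -60% or lower, but not beyond a set lower limit; inconclusive = change between -60% and -40%, or beyond the set limit; inactive = change above -40%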
Target sequence (Q9HBX9 whole entry, looked up): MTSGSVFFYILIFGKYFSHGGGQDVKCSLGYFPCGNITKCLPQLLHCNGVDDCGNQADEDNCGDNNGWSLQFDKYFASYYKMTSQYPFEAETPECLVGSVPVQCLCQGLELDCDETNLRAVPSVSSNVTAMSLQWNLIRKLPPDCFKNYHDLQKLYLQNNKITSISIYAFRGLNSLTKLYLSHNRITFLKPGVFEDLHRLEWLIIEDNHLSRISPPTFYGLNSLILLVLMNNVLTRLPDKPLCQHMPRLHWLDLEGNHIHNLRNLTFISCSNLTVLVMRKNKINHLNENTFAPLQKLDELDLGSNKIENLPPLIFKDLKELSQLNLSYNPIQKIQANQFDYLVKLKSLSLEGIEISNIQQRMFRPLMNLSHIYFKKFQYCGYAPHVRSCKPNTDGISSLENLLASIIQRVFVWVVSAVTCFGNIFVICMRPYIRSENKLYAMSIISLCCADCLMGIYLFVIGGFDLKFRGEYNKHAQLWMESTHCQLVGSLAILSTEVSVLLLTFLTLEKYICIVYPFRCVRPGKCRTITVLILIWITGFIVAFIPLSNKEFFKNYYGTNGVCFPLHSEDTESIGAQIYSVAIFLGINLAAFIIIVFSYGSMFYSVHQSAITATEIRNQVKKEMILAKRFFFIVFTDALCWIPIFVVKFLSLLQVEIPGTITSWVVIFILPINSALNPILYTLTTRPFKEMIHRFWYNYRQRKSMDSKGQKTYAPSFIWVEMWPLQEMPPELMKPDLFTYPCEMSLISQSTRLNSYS
RXFP1 ag: RXFP1 (human) receptor agonism; Potency, µM (top dose mostly 57.5 µM), for the others: top-dose activation, hits mostly activators; HEK293T-RXFP1 cAMP TR-FRET, 30 min; response scale: percent of porcine relaxin response, buffer zero; AID 2676; 0.3% of 370,000 active; note: potency is the fitted concentration of half-maximal effect; nearly all actives have a fitted effect of over 60% in size
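Agonist response is measured as cAMP accumulation in an RXFP1-transfected HEK293T line under PDE4 inhibition. Values are scaled between buffer-only and 29 nM porcine relaxin, and EC50s come from standard Hill equation fits.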
BCR signal inh: inhibitors of chronic active B-cell receptor signaling | ABC-DLBCL IkBa-CBG/CBR reporter, luminescence ratio, 4 h | Potency, µM (top dose mostly 46.1 µM), inactives show at the top dose activity change, negative = inhibition, usual class: inhibitors | 0.05% of 340,000 active | AID 493014; active = well fitted inhibition curve with a large enough effect in the signal ratio, with a control signal flat, not every such curve was filed as active; inconclusive = small, poorly fitted or top-dose-only effect, or effect the other way, or a change in a side signal; the % refers to the signal ratio;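 note: potency is the fitted concentration of half-maximal effect; plate controls were basal doxycycline-induced cells for no effect and cells given 10 µM MG132 for full effect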
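Cell line TMD8 (human ABC DLBCL), stably expressing tet-inducible CBG68-IkBa fusion and CBR; IMDM/0.5% FBS; cpd up to 46 uM; dox induction, 4 h, 37C/5% CO2; dual luminescence; green/red ratio; MG132 control.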
* = called active by the depositor; u = inconclusive; x = no result given; ! = not confirmed by another sample. A selection: hits, their analogues and other compounds. The true share with any hit is near 0.59%. Unless noted, calls come from the whole dose curve; as a rule, active = well fitted activation curve with a large enough effect; inconclusive = small, poorly fitted or top-dose-only effect; inactive = flat fitted curve, though single readings scatter. Unless noted, % is set by controls: 0 for no effect and ±100 for the full control effect.

SMILES	B2AR arrestin	RXFP1 antagonist	RXFP1 ag	BCR signal inh
CCOc1ccc(Cn2c(-c3ccc(OCC)c(OC)c3)nc3ccccc32)cc1OC	x	5.6	27.6%	x
COc1ccc(/C(C)=C/C(=O)O)c(OC)c1	x	-3.2	x	x
CCC1CCCCN1S(=O)(=O)c1ccc(C(=O)Nc2nnc(-c3cccs3)o2)cc1 (stereo not given)	-0.8%	-73.0*	0.8%	-6.5%
CC(=O)N[C@H]1[C@H]([C@H](O)[C@H](O)CO)OC(C(=O)O)=C[C@@H]1N=C(N)N	x	-2.6	x	x
O=C1c2[nH]nc(-c3ccccc3O)c2C(c2ccccc2F)N1Cc1ccco1 (stereo not given)	2.8%	-7.4	0.9%	5.6%
COc1ccc(-c2csc(N(CCCN(C)C)C(=O)c3ccccc3C)n2)cc1	-0.9%	-61.7*	-0.5%	1.4%
COc1ccccc1N1CCN(CC(O)COc2cc(OC)c(OC)c(OC)c2)CC1 (stereo not given)	x	7.7	x	x
Cc1ccc(CNC(=O)CCCn2nc(C)n3ccnc3c2=O)cc1	-0.1%	21.1	15.8µM*	-5.7%
Clc1ncnc2scc(-c3ccccc3)c12	-0.1%	4.4	1.1%	-6.4%
COc1ccc(Cn2c(-c3ccc(OC)c(O)c3)nc3ccccc32)cc1O	0.5%	-72.1*	-0.8%	-3.2%
Cc1cccc(Nc2nc(-c3ccc(O)cc3O)cs2)n1	-0.3%	-78.9*	0.7%	u
Cc1ccc(S(=O)(=O)NCCC(=O)NC(C)CCc2ccccc2)cc1 (stereo not given)	-0.1%	-62.0*	0.0%	-1.1%
CCc1nnc(SCC(=O)N(C)c2ccccc2)c2cc3sccc3n12	x	10.5	17.5%	x
Cc1ccc(C(=O)O)cc1NC(=O)c1cccs1	0.1%	-2.4	-0.4%	u
O=C(Nc1ccc2oc(-c3ccc(Br)cc3)nc2c1)c1cc2ccccc2o1	x	-13.3	u	x
COc1ccccc1-c1noc(CSc2nnc(Cc3ccccc3)n2-c2ccc(C)c(C)c2)n1	x	-64.8*	1.1%	x
CCCCc1ccc(-n2nc3ccc(NC(=O)c4cc5ccccc5o4)cc3n2)cc1	x	-8.1	2.8%	x
CC(C)(C)c1ccc(-c2nc(SCC(=O)Nc3ccccc3F)n3[nH]c(=O)cc3n2)cc1	x	-63.8*	2.5%	x
CCOC(=O)C1=C(O)/C(=C/c2cccc(OC)c2O)N=C1C	-1.1%	-63.5*	-0.9%	0.6%
Cc1ccc(NC(=O)c2ccc(CN3CC(=O)N4CCCCC4C3=O)cc2)cc1C (stereo not given)	x	7.1	-1.9%	x
CC(C)NC(=O)Cc1csc2nc(-c3ccccc3)cn12	x	-6.8	-1.9%	x
O=C(COC(=O)c1ccc(NS(=O)(=O)c2cccs2)cc1)Nc1nc2c(F)c(F)c(F)cc2s1	-0.4%	-61.5*	2.5%	u
CCOc1cccc(C2c3c(-c4cc(C)ccc4O)n[nH]c3C(=O)N2Cc2ccco2)c1 (stereo not given)	x	-75.9*	2.5%	x
CC(=O)c1cccc(NC(=O)c2nc3ccccc3n(C)c2=O)c1	x	22.3	15.8µM*	x
Oc1ccc(-c2csc(Nc3ncccn3)n2)c(O)c1	0.1%	-3.8	0.4%	u
SMILES	B2AR arrestin	RXFP1 antagonist	RXFP1 ag	BCR signal inh
CN(C)c1ccc(C(C#N)c2ccccc2)nn1 (stereo not given)	-1.7%	-69.5*	-3.1%	3.2%
CCOC(=O)c1ccc(N2C(=O)c3n[nH]c(-c4ccco4)c3C2c2ccc(OCC)cc2)cc1 (stereo not given)	x	-30.6	-0.1%	x
CC(=O)N(C(C)=O)N1C(=O)/C(=C/c2ccc(Cl)cc2)SC1=S	-0.2%	-108.6*	1.1%	-15.1%
Cc1cccc(N2CCN(C(=O)c3cccc(-n4c(C)nc5cccnc54)c3)CC2)c1C	x	-1.8	0.1%	x
Cc1ccc(C(CC(=O)NCc2ccco2)c2ccccc2)c(O)c1 (stereo not given)	-1.0%	-21.0	-1.9%	u
CSc1ccc(CNC(=O)C2CCCN(S(=O)(=O)N(C)c3ccc(F)cc3)C2)cc1 (stereo not given)	x	-39.4	0.7%	x
CC(C)(C)C(=O)COC(=O)c1cc(-c2ccncc2)nc2ccccc12	-0.1%	-67.3*	3.9%	-8.4%
CCOC(=O)CS(=O)(=O)c1nc(-c2ccccc2)cc(C(F)(F)F)n1	-0.1%	-77.6*	0.3%	u
O=C(CS(=O)(=O)c1ccc(F)cc1)Nc1nnc(-c2cccs2)o1	0.5%	-4.8	0.0%	-26.3%
NC(=O)c1nsc(C(=O)N(c2ccc(Cl)cc2)C(C(=O)NCC2CCCO2)c2cccs2)c1N (stereo not given)	0.4%	-62.3*	1.8%	3.0%
CC(=O)O[C@H]1CC[C@@]2(C)C(=CC[C@@H]3[C@@H]2CC[C@]2(C)C(C(C)=O)=CC[C@@H]32)C1	x	-10.3	x	x
OCC1(Cc2ccc(F)cc2F)CCCN(Cc2ccc(Cl)cc2)C1 (stereo not given)	-0.5%	-60.8*	-0.2%	2.6%
CCOc1ccccc1Cn1c(=O)sc2ccccc21	-0.8%	-86.9*	-0.8%	-0.7%
Cc1nnc(Nc2ccc(S(N)(=O)=O)cc2)c2ccccc12	-1.2%	35.1	25.1µM*	-3.7%
COC(=O)c1sc(N2C(=O)C(O)=C(C(=O)c3ccc(C)o3)C2c2ccc(F)cc2)nc1C (stereo not given)	0.0%	-12.0	8.91µM*	-1.1%
CC1(C)Cc2c(sc3ncnc(NN)c23)CO1	0.4%	8.6	12.6µM*	1.1%
O=C1N=c2ccccc2=C1c1[nH]c(=S)[nH]c1O	0.0%	-12.6	-1.0%	u
COCc1cc(CN(C)C(=O)C2CCC(=O)N(Cc3cccc(OC)c3)C2)[nH]n1 (stereo not given)	0.2%	-78.0*	-1.2%	11.9%
Cc1ccc(S(=O)(=O)NCCC(=O)NC(C)c2ccccc2)cc1 (stereo not given)	-1.0%	18.7	-2.3%	-6.6%
Cc1ccc(NC(=O)c2ccc(Cl)cc2Cl)c(C(=O)c2ccccc2)c1	x	-29.8	-0.1%	x
CC(C)c1ccc(OCC(=O)Nc2cccc(C(=O)Nc3ccccc3C(=O)O)c2)cc1	-0.2%	-66.2*	-0.1%	u
O=C(Nc1ccc(Cc2ccncc2)cc1)c1ccc(S(=O)(=O)N2CCCC2)cc1	0.0%	-60.6*	0.9%	-0.5%
Cn1c(=O)c2c(ncn2CCC(=O)N/N=C/c2ccccc2)n(C)c1=O	0.0%	15.0	u	u
COc1ccc(NC(=S)NCCc2ccccc2)c(OC)c1	-0.1%	-6.5	1.1%	u
O=S(=O)(Nc1cccc(-c2ccc(N3CCCCCC3)nn2)c1)c1ccc(C(F)(F)F)cc1	0.5%	-68.0*	0.6%	u
CN(C(=O)c1cc2c(cc1Br)OCO2)c1cccc2ccccc12	x	-0.4	x	x
Cc1cc2nc(-c3ccc(NC(=O)c4ccc(OCC(C)C)cc4)cc3)oc2cc1C	x	5.5	0.0%	x
Cc1ccc(-n2nc3c(=O)n(CCCC(=O)NCc4ccc(F)cc4)nc(C)c3c2C)cc1	-0.1%	2.6	5.2%	-0.1%
CC(C)=CCOc1ccc(/C=C/C(=O)c2ccc(OCC=C(C)C)cc2OCC(=O)O)cc1	x	-102.3*	x	x
CCN(CC)c1ccc(/C=N/n2c(-c3ccccc3Br)n[nH]c2=S)cc1	-1.0%	-84.0*	0.3%	-10.8%
